Screening data from PubChem BioAssay.
mHTT-CaM PPI inh: inhibitors of human mutant huntingtin-calmodulin interaction | P42858 | AlphaScreen His-mHTT/GST-CaM binding, luminescence | inhibition, % at 15 µM | actives 3.6% (n = 190,000) | AID 1671202;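 further: 0% = both proteins with DMSO and 100% = one protein alone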
Pf apPOL block: Pf-apPOL DNA polymerase inhibition; Recombinant Pf-apPOL, molecular beacon fluorescence, 1.5 h; inhibition, % at 10 µM; actives 0.25% (n = 210,000); AID 1794808
* = called active by the depositor; i = inactive; nt = no result shown; ! = a repeat was not active. Only some compounds are listed: those with a hit (about 3.5% of all), similar ones and a draw of the others. No stated cut-off is given here; in the data, active means inhibition above about 50%; inactive means the rest.

SMILES | mHTT-CaM PPI inh | Pf apPOL block
COCCN1CCN(C(=O)C2CC(=O)N(c3cccc(C)c3)C2)CC1 (stereo not given) | 7 | -5
COc1cccc(S(=O)(=O)N2CCC(c3noc(-c4ccccc4C)n3)CC2)c1 | 2 | -1
CCc1ccc(/C=C2\C(=O)Nc3ccc(Br)cc32)cc1 | 74* | -4
COc1ccc2c(c1)Nc1ccccc1S2 | 63* | nt
O=[N+]([O-])c1ccc2nc(/C=C/c3ccco3)[nH]c2c1 | 59* | 0
COc1ccc(C=Nc2c(-c3ccc(O)c(OC)c3)nc3ccccn23)cc1O | 32 | -3
CNC(=O)c1nn(C)cc1NS(=O)(=O)c1cnn(C)c1C | -4 | nt
O=C(C(c1ccccc1)c1ccccc1)N1CCN(c2ccc([N+](=O)[O-])cc2)CC1 | 3 | -8
CC1(C(=O)NCc2ccc(F)cc2)CCCN(S(=O)(=O)c2ccccc2Cl)C1 (stereo not given) | 1 | 2
NNc1ncnc2sc3c(c12)CCC3 | 100* | -3
COCCc1noc(COC2CCN(Cc3ccc(C)o3)CC2)n1 | 1 | -6
O=C(NCC(c1ccco1)N1CCc2ccccc2C1)C(=O)Nc1cccc([N+](=O)[O-])c1 (stereo not given) | 23 | 0
Cc1nc2ccc3nc(NC(=O)c4cc([N+](=O)[O-])ccc4Cl)sc3c2s1 | 10 | 0
CC(=O)N(C1=C(N2CCCCC2)C(=O)c2ccccc2C1=O)c1ccccc1C | 27 | -12
COc1ccc(C2/C=C\CN(CC(C)C)[C@@H](Cc3ccccc3)C(=O)N2Cc2ccc(F)cc2)cc1 (stereo not given in full) | -4 | -3
COc1ccc(-c2cc(C(F)(F)F)n3nc(C(=O)O)c(Cl)c3n2)cc1 | 64* | -5
O=C(c1cc2ccccc2oc1=O)N1N=C(c2ccccc2)CC1c1ccccc1 (stereo not given) | 9 | -2
CC1(C)CC(=O)C2=C(C1)N=C1c3ccccc3C(=O)C1C2c1cccc(Br)c1 (stereo not given) | 61* | -3
O=C(O)c1ccccc1Nc1ccnc(N2CCOCC2)n1 | 0 | -2
COc1ccc(-c2nc(NCc3ccccc3)c3ccccc3n2)cc1OC | 14 | -1
Cc1ccc(N=Cc2cc(Cl)cc([N+](=O)[O-])c2O)c(O)c1 | 56* | -4
CCN1CCN(C(=O)CN2C(=O)/C(=C/c3ccc(C(F)(F)F)cc3)Sc3ccccc32)CC1 | 68* | 2
C=CSc1sc(Cl)c(N(C)Cc2ccccc2)c1[N+](=O)[O-] | 64* | -76
O=C(Nc1ccc(F)c(Cl)c1)N1CC2CCCN2c2ccccc21 (stereo not given) | 4 | -3
O=C(c1ccnc(N2CCCCC2)n1)N1CCN(c2cccc(Cl)c2)CC1 | 56* | 3
SMILES | mHTT-CaM PPI inh | Pf apPOL block
CN(C)c1ccc(/C=C/c2cc(C(F)(F)F)[nH]c(=O)n2)cc1 | 20 | -5
CC(C)NC(=O)c1cncc(-c2ccc(F)cc2F)c1 | 6 | 63*
Cc1cc(C)n(-c2cc(NCc3cccc(Cl)c3)ncn2)n1 | -5 | 0
CCOc1ccc(NC(=O)CCN2CCN(C3c4ccccc4-c4ccccc43)CC2)cc1 | 4 | -1
Cc1ccc(C2CC(C(F)(F)F)n3ncc(C(=O)Nc4ccccc4C)c3N2)cc1 (stereo not given) | 18 | 0
COc1ccc(OC)c(NC(=O)c2c(NC(=O)c3ccccc3F)sc3c2CCCC3)c1 | -4 | -24
COc1ccc(CC(=O)N2CCc3c(c(C(=O)NCc4ccc(F)cc4)nn3C)C2)cc1 | 74* | -6
COc1ccc(N2C(=O)CC(NCCc3ccc(S(N)(=O)=O)cc3)C2=O)cc1 (stereo not given) | -7 | 8
CCN1CCN(c2ncc3c(n2)CCN(Cc2cc(F)cc(F)c2)C3)CC1 | 23 | -2
Cc1ccc(S(=O)(=O)N2CC=C(c3cn(C)c4ncccc34)CC2)cc1C | 12 | -4
COc1ccc(C(=O)N2CC(=O)Nc3ccc(Cl)cc3C2c2ccc(F)cc2)c(OC)c1 (stereo not given) | 43 | -3
Cc1ccc(NC(=O)COc2ccc(Br)cc2)cc1 | -16 | 80*
Cc1cc(Nc2ccc(Cl)cc2)n2nccc2n1 | 64* | -4
CCc1onc(C)c1C1CCCN1Cc1cn[nH]c1-c1cccs1 (stereo not given) | 0 | 14
Oc1ccccc1C1Oc2ccccc2C2CC(c3cccs3)=NN21 (stereo not given) | 51* | 0
COc1ccccc1C1C(C(N)=O)=C(C)Nc2nc(SCc3ccccc3)nn21 (stereo not given) | 8 | -4
CC(Oc1ccccc1F)C(=O)NCCOc1ccc(-c2ccccn2)nn1 (stereo not given) | 100* | -9
O=C(c1cc(-c2ccccc2)nc2ccccc12)N1CCCC1 | 8 | 8
CCCN1CCN(C(=O)c2ccc3[nH]c4c(c3c2)CN(C(C)=O)CC4)CC1 | 8 | -5
COc1ccccc1/C=C/C=c1\sc2nc(=O)c(Cc3ccccc3)nn2c1=O | 51* | -5
Cc1ccccc1C1CC(c2ccc(Br)cc2)Nc2nc(N)nn21 (stereo not given) | 71* | 0
CC(C)(C)c1cc(C(=O)O)cc(C(C)(C)C)c1O | -8 | 3
CCc1ccc(C(=O)Nc2ccc3c(c2)CCC(=O)N3C)cc1 | 10 | -28
Cn1c2c(c(=O)n(C)c1=O)C(c1ccc(Cl)cc1)C1=C(N2)c2ccccc2C1=O (stereo not given) | 0 | -8
Cc1nc(-c2ccncc2)nc2c1CCC(=O)N2CCN1CCCC1 | 28 | 56*
SMILES | mHTT-CaM PPI inh | Pf apPOL block
COc1cc(C2CC(=O)Nc3n[nH]c(-c4ccc(Cl)cc4)c32)cc(OC)c1OC (stereo not given) | 100* | 1
COc1cc(-c2nc(N3CCCC(C)C3)c3ccccc3n2)cc(OC)c1OC (stereo not given) | -5 | -2
CC1=C(C(=O)Nc2cccc(C(F)(F)F)c2)C2(CCCCCC2)OC1=O | 98* | -2
COc1ccc(C(=O)c2ccc(N3CCN(C)CC3)c([N+](=O)[O-])c2)cc1 | 17 | -10
COc1cccc(OC)c1OCC(O)CN1CCN(c2cc(Cl)ccc2C)CC1 (stereo not given) | 64* | 1
CCc1ccc(O)c(N=Cc2cc(Cl)ccc2O)c1 | 16 | -2
COc1ccc(C2CC(=O)C3=C(C2)Nc2ccccc2NC3c2cc(Cl)c(O)c(OC)c2)cc1 (stereo not given) | 23 | -17
CS(=O)(=O)N(CC(=O)Nc1ccccc1)c1cc(C(F)(F)F)ccc1Cl | 6 | -2
COc1ccc(-n2nc(C(=O)NCC(=O)Nc3ccc(F)cc3)c3ccccc3c2=O)c(OC)c1 | 88* | 7
COc1ccc(-c2c(C)oc3cc(OC(=O)c4cccc([N+](=O)[O-])c4)ccc3c2=O)cc1OC | -8 | -6
N#C/C(=C\c1cn(Cc2ccccc2Cl)c2ccccc12)c1nn(CCO)c(N)c1C#N | 39 | -1
CC(Oc1ccccc1)C(=O)NCCc1ccc(S(N)(=O)=O)cc1 (stereo not given) | 25 | 86*
Oc1ccc(/C=N/n2cnnc2)c(O)c1 | i | nt
COc1cc(-c2c(CCO)sc3ccccc23)cc(OC)c1OC | 97* | -13
COc1cc2c(cc1OC)C(c1ccc(Cl)cc1)OC1=C2C(=O)c2ccccc21 (stereo not given) | 68*! | -1
CCOCCCNC(=O)c1ccc(CS(=O)(=O)Cc2ccccc2C)o1 | -2 | -15
Cc1nc(CC(=O)NC2CCc3[nH]c4cc(Cl)cc(Cl)c4c3C2)c(C)s1 (stereo not given) | 78* | 1
Cc1cc(O)c2c(c1)OC(=Cc1ccc(F)cc1)C2=O | 10 | -2
COc1ccc(NC(=O)CSCc2ccc(C#N)cc2)cc1 | -4 | -1
COc1ccc(C2CC(c3ccc(Br)cc3)Nc3ncnn32)c(OC)c1 (stereo not given) | 57* | -4
CCC(C)c1ccc(OCCCN2CCN(C)CC2)cc1 (stereo not given) | 3 | -7
